Records with an inconclusive call do not appear. The source made the active and inactive calls. Rule for the calls: active = hit-call score of the fitted dose curve at least 0.9, where 1 is the maximum; inconclusive = response in the unintended direction; inactive = score below 0.9.
The compounds below were run against human Thyroid Receptor Alpha (TRa), THRA (gene 7067) (UniProt P10827) (assay: NVS_NR_hTRa_Antagonist: NovaScreen (NVS) Nuclear Receptor Binding Assay for human Thyroid Receptor Alpha Antagonism (TRa) (AID 2283362)).
human Thyroid Receptor Alpha (TRa), THRA (gene 7067), sequence (P10827 whole entry, looked up): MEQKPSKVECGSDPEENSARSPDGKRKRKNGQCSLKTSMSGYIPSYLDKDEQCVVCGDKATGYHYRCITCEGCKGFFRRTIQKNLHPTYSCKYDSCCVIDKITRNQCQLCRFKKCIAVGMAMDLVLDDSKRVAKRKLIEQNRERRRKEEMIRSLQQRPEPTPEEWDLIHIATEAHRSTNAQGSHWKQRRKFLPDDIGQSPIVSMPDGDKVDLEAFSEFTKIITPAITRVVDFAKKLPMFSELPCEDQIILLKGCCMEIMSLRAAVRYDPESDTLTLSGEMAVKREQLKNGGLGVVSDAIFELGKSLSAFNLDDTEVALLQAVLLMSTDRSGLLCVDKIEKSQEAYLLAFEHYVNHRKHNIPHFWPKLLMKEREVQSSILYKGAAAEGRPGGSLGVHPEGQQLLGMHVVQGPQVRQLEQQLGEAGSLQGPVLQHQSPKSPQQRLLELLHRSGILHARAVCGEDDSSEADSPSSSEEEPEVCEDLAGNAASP
Summary of the method: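 Cell-free binding assay on extracted receptor protein, read 1 h after chemical dosing by AlphaLISA chemiluminescence; loss of signal relative to DMSO baseline marks antagonism. Primary screen ran in duplicate at 25 uM, with concentration series for actives.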
For Nc1ccc(N)cc1, the AC50 was 31.7 µM (active).
In the case of O=S1(=O)OC(c2cc(Br)c(O)c(Br)c2)(c2cc(Br)c(O)c(Br)c2)c2ccccc21, the AC50 is reported as 4.18 µM (active).
Nc1ncn[nH]1 was tested, and the outcome was “inactive”.

These compounds were tested against Glucocorticoid receptor (Homo sapiens) (UniProt P04150) (assay: NVS_NR_hGR: NovaScreen (NVS) Nuclear Receptor Binding Assay for human Glucocorticoid Receptor (GR) (AID 2283363)).
Glucocorticoid receptor (Homo sapiens), sequence (P04150 whole entry, looked up): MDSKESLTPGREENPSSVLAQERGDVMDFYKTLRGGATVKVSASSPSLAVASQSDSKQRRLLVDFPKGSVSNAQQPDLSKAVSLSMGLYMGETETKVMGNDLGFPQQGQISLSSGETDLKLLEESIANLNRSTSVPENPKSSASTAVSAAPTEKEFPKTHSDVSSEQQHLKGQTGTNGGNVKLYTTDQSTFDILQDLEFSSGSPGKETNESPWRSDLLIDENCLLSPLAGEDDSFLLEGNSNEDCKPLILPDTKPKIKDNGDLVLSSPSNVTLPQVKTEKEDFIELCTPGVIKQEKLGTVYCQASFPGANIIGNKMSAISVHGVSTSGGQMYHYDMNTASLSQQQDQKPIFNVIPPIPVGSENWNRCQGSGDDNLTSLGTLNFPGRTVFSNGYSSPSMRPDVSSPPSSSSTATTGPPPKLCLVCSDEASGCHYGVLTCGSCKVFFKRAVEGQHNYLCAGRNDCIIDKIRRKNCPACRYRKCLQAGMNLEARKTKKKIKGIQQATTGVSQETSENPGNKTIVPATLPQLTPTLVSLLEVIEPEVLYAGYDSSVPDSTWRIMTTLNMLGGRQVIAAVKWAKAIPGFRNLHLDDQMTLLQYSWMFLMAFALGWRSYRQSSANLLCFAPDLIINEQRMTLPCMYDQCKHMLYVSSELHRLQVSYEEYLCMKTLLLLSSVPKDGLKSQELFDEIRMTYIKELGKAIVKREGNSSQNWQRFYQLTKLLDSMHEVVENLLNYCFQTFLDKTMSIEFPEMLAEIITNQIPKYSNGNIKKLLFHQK
Summary of the method: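 Compounds first tested in duplicate at 25 uM, actives followed up in concentration series. Binding to extracted GR protein measured as competitive radioligand displacement, filter scintillation read 16 h post-dosing, normalised to DMSO.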
With CC(C=O)Cc1ccc2c(c1)OCO2 (stereo not drawn) the outcome was “inactive”.
O=S1(=O)OC(c2cc(Br)c(O)c(Br)c2)(c2cc(Br)c(O)c(Br)c2)c2ccccc21 was tested, and the AC50 was 0.426 µM (active).
With [Cl][Sn]([c]1ccccc1)([c]1ccccc1)[c]1ccccc1 the AC50 was 3.31 µM (active).
In the case of Cc1cccc(OP(=O)(Oc2cccc(C)c2)Oc2cccc(C)c2)c1, the outcome is reported as “inactive”.
With Cc1ccc2nc3sc(=O)sc3nc2c1 the AC50 was 1.64 µM (active).
In the case of CC(O)(CS(=O)(=O)c1ccc(F)cc1)C(=O)Nc1ccc(C#N)c(C(F)(F)F)c1 (stereo not drawn), the outcome is reported as “inactive”.

The compounds below were run against Nuclear receptor subfamily 1 group I member 2 (Homo sapiens) (UniProt O75469) (assay: NVS_NR_hPXR: NovaScreen (NVS) Nuclear Receptor Binding Assay for human Pregnane X Receptor (PXR) (AID 2283365);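 note: a drop in FRET signal versus DMSO baseline means the compound binds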).
Nuclear receptor subfamily 1 group I member 2 (Homo sapiens), sequence (O75469 whole entry, looked up): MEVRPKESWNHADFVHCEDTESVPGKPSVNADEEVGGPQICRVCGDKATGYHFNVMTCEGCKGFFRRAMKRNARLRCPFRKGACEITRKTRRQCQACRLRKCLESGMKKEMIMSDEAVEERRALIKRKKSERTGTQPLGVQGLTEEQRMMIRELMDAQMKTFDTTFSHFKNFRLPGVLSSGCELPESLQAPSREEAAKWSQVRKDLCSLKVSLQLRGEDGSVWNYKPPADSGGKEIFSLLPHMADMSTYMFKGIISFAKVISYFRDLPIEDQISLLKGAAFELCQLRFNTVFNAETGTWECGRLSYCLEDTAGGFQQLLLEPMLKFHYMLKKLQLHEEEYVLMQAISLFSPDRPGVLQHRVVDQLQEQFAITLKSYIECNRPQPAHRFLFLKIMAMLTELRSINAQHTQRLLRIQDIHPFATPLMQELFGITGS
Summary of the method: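 Cell-free binding assay with extracted human PXR protein, read by TR-FRET 2 h after dosing; loss of signal relative to DMSO baseline indicates binding. Primary screen at 25 uM in duplicate, actives retested in concentration series.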
With Nc1ccc(N)cc1 the AC50 was 25 µM (active).
C=CC(Cl)CCl (stereo not drawn) was tested, and the AC50 was 5.06 µM (active).
In the case of CCOP(=S)(OCC)O/N=C(\C#N)c1ccccc1, the outcome is reported as “inactive”.
For COc1ccc(N)cc1, the outcome was “inactive”.
For O=S1(=O)OC(c2cc(Br)c(O)c(Br)c2)(c2cc(Br)c(O)c(Br)c2)c2ccccc21, the AC50 was 5.92 µM (active).
With O=C(CCl)Nc1ccccc1 the outcome was “inactive”.
Nc1ncn[nH]1 was tested, and the outcome was “inactive”.
For O=CCCl, the outcome was “inactive”.
COc1nn(C(=O)NS(=O)(=O)c2ccccc2OC(F)(F)F)c(=O)n1C was tested, and the AC50 was 23.4 µM (active).
For O=c1[nH]c(=O)n(Cl)c(=O)n1Cl, the outcome was “inactive”.
For O=C(NC(=O)c1c(F)cccc1F)Nc1cc(Cl)c(OC(F)(F)C(F)C(F)(F)F)cc1Cl (stereo not drawn), the outcome was “inactive”.
In the case of CC(O)(CS(=O)(=O)c1ccc(F)cc1)C(=O)Nc1ccc(C#N)c(C(F)(F)F)c1 (stereo not drawn), the outcome is reported as “inactive”.
O=C(CBr)c1ccc(O)cc1 was tested, and the outcome was “inactive”.

These compounds were tested against rat Androgen Receptor (AR), Ar (gene 24208) (UniProt P15207) (assay: NVS_NR_rAR: NovaScreen (NVS) Nuclear Receptor Binding Assay for rat Androgen Receptor (AR) (AID 2283366)).
rat Androgen Receptor (AR), Ar (gene 24208), sequence (P15207 whole entry, looked up): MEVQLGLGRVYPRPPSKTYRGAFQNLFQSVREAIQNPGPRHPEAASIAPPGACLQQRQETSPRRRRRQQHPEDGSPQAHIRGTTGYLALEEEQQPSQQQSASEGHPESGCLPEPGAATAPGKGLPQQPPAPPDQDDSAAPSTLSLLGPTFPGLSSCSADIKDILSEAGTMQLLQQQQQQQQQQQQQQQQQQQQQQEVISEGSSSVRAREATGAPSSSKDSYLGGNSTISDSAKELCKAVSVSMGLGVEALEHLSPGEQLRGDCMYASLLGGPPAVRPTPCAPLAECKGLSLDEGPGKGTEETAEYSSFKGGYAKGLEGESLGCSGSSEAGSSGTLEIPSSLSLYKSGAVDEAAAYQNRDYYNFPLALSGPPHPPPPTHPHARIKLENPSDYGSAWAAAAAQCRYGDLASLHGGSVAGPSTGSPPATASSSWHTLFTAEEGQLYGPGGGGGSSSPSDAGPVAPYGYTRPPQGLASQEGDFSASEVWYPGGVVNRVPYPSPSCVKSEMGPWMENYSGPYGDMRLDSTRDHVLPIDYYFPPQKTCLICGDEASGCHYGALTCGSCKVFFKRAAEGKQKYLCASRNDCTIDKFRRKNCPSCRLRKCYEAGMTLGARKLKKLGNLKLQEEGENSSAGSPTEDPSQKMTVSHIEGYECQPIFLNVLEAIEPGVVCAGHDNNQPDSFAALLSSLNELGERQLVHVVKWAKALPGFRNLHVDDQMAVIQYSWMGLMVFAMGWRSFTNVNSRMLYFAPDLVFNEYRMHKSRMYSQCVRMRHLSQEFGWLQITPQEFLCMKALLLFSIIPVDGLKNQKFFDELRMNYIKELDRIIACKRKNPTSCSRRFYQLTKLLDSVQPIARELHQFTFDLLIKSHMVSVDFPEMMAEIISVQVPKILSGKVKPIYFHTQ
Summary of the method: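 Actives from a duplicate single-concentration (25 uM) primary run went on to concentration series. Displacement of radioligand was counted by filtration and scintillation, 18 h post-dose, using prostate extracts from testosterone-pretreated rats, with DMSO as baseline.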
Nc1c(Oc2ccccc2)cc(O)c2c1C(=O)c1ccccc1C2=O was tested, and the outcome was “inactive”.
With O=S1(=O)OC(c2cc(Br)c(O)c(Br)c2)(c2cc(Br)c(O)c(Br)c2)c2ccccc21 the AC50 was 3.11 µM (active).
[Cl][Sn]([c]1ccccc1)([c]1ccccc1)[c]1ccccc1 was tested, and the AC50 was 2.42 µM (active).

Each compound was assayed against guinea pig Sigma Receptor, Non-selective Binding, SIGMAR1 (gene 100135589) (UniProt Q60492) (assay: NVS_OR_gSIGMA_NonSelective: NovaScreen (NVS) Nuclear Receptor Binding Assay for guinea pig Sigma Receptor, Non-selective Binding (AID 2283367)).
guinea pig Sigma Receptor, Non-selective Binding, SIGMAR1 (gene 100135589), sequence (Q60492 whole entry, looked up): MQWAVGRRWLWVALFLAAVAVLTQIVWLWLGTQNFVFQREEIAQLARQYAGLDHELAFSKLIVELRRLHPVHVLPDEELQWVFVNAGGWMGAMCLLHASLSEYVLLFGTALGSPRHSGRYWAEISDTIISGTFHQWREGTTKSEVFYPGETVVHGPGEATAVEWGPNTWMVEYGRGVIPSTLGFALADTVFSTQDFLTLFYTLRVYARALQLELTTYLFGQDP
Experimental: NVS_OR_gSIGMA_NonSelective is a biochemical, single-readout assay that uses extracted gene-proteins from Guinea pig brain membranes in a tissue-based cell-free assay. Measurements were taken 1 hour after chemical dosing in a 48-well plate.NVS_OR_gSIGMA_NonSelective is one of one assay component(s) measured or calculated from the NVS_OR_gSIGMA_NonSelective assay. It is designed to make measurements of radioligand binding, a form of binding reporter, as detected with scintillation counting signals by Filter-based radiodetection technology.Data from the assay component NVS_OR_gSIGMA_NonSelective was analyzed into 1 assay endpoint. This assay endpoint, NVS_OR_gSIGMA_NonSelective, was analyzed in the positive analysis fitting direction relative to DMSO as the negative control and baseline of activity. Using a type of binding reporter, loss-of-signal activity can be used to understand changes in the binding as they relate to the gene Sigmar1. Furthermore, this assay endpoint can be referred to as a primary readout, because the performed assay has only produced 1 assay endpoint. To generalize the intended target to other relatable targets, this assay endpoint is annotated to the misc protein intended target family, where the subfamily is chaperone.
Binding assays used specific radioligands (tritiated, iodinated) with non-radioactive competitive displacement ligands in agonist or antagonist protocols (as indicated) and various reference compounds and inhibitors to titrate specific binding to receptors and transporters. Most enzyme assays (CYPs, kinases, phosphatases, proteases, HDACs) used recombinant protein and specific substrates (fluorescence mostly, some colorimetric and radioactive) and inhibitors, followed by a biochemical separation of substrate and product. All assays for the biochemical HTS were initially run in duplicate at a single concentration (10 uM for CYP450 assays and 25 uM for all others). […] Each assay was run with positive and negative controls, and concurrent controls on every plate. The follow-up (secondary) screen tested active chemical-pairs in concentration series, as well as a few additional assays not tested in the primary screen, some selected negative inactives, and several cases re-run in the concentration series for confirmatory purposes.
In the case of CCOC(=O)CCN(SN(C)C(=O)Oc1cccc2c1OC(C)(C)C2)C(C)C, the AC50 is reported as 15.8 µM (active).
For CCCCCCCCCCBr, the AC50 was 0.87 µM (active).
For CCCCCCCCCCCCN(C)C, the AC50 was 1.51 µM (active).

— PubChem BioAssay (EPA / NIEHS)
